Screening data (PubChem)
Only some compounds are listed: those with a hit (about 1.1% of all), similar ones and a draw of the others.
PfHsp40 yeast: rescue of yeast from PfHsp40 toxicity, primary screen, S. cerevisiae, ATP luminescence. S. cerevisiae expressing PfHsp40, growth rescue. growth rescue, % at 12.5 µM. 340,000 tested, 0.68% active; in the data active means growth rescue above about 28%, passing the limit was not always enough;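 further: yeast W303a lacking pdr1 and pdr3 grown in galactose medium; growth measured after three days at 30 °C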
MazEF act: activators of E. coli MazEF toxin-antitoxin RNase, primary screen, biochemical, fluorescence, uHTS; FAM/BHQ RNA-DNA oligo cleavage fluorescence, 5 h; 350,000 tested, 0.32% active; Endoribonuclease toxin MazF (Escherichia coli (strain K12)), P0AE70; AID 504720, 2011; activation, % at 20 µM; in the data active means activation above about 50%
Target sequence (P0AE70 whole entry, looked up): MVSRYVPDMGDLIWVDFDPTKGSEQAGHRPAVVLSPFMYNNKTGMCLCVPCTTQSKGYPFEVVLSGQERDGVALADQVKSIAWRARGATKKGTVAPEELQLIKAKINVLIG
Y pestis TopoI: Yersinia pestis topoisomerase I inhibitors, primary screen, biochemical, cleavage product accumulation, plate reader, single point; Y. pestis Topo-I cleavage product accumulation; activity, % at 10 µM; 360,000 tested, 0.064% active; AID 504884, 2011; in the data active means activity above about 50%, passing the limit was not always enough
Mtb BioA inh: M. tuberculosis BioA enzyme inhibitors, primary screen, biochemical, plate reader, single point, HTS | inhibition, % at 9.99 µM | 7,8-diaminopelargonic acid synthase BioA (Mycobacterium tuberculosis) | purified M. tuberculosis BioA enzyme | 360,000 tested, 0.096% active | AID 602481, 2012; in the data active means inhibition above about 40%
BJeLR lethal: MLPCN primary cell-based screen for lethality selective to Ras in HRASV12 cells; BJeLR (HRASV12) viability, CellTiter-Glo ATP luminescence, 48 h; inhibition, % (concentration not given with the values); 300,000 tested, 0.17% active; in the data active means inhibition above about 50%
3CLpro inhibitor: SARS-CoV 3CLpro protease inhibitors, primary screen, biochemical, quenched FRET. Replicase polyprotein 1ab (Severe acute respiratory syndrome coronavirus), P0C6X7. recombinant SARS-CoV 3CLpro, quenched FRET peptide cleavage. inhibition, % at 6 µM. 290,000 tested, 0.14% active; in the data active means inhibition above about 12%
Starred values were filed as active, the others as inactive; . = not tested or not shown; + = active, no number.

SMILES | PfHsp40 yeast | MazEF act | Y pestis TopoI | Mtb BioA inh | BJeLR lethal | 3CLpro inhibitor
C=CCNC(=O)N1c2ccccc2Sc2ccccc21 | 57* | 2 | 1 | 1 | 4 | 2
COc1cc2c3cc1Oc1cc(ccc1O)C[C@@H]1c4c(cc(OC)c(O)c4Oc4ccc(cc4)C[C@H]3N(C)CC2)CCN1C | 3 | 19 | -1 | 1 | 12 | -2
COc1ccccc1Nc1nc2c(C)cccc2cc1C#N | 2 | 98* | 6 | -2 | -3 | 4
Cc1cc(C)nc(NS(=O)(=O)c2ccc(NC(=O)c3cccs3)cc2)n1 | 2 | -10 | -1 | 1 | -4 | 2
Nc1ccc(N=Nc2ccccc2)c(N)n1 | 6 | 2 | -11 | 2 | 0 | 2
Clc1cc2nc3ccccn3c2cc1Cl | 152* | 6 | 5 | . | -4 | -6
Cc1ccc(Cn2ccc(NC(=O)c3cc(-c4cccs4)on3)n2)cc1 | 0 | -39 | 87* | 0 | -8 | -4
O=S(=O)(NCCSCc1ccc(Cl)c(Cl)c1)c1ccc2c(c1)OCCO2 | 42* | -11 | 34 | -1 | -5 | -4
COc1ccccc1S(=O)(=O)N[C@H]1CC[C@@H](CCNC(=O)C2CCOCC2)O[C@H]1CO | . | . | . | -1 | . | .
COc1ccccc1-c1ccc(SCc2ccc(C)cc2)nn1 | 26* | -1 | 41 | . | -6 | 0
O=S(=O)(NC1CC2CCC1C2)c1ccc2c(c1)OCCO2 (stereo not drawn) | 0 | 5 | 5 | 1 | 6 | -3
C[n+]1c(-c2ccccc2)c2cc(N)ccc2c2ccc(N)cc21 | 128* | -64 | -16 | 34 | 44 | -7
COc1ccc(Oc2c(C)oc3cc(OC(=O)N(C)C)ccc3c2=O)cc1 | -1 | -1 | 11 | 1 | -10 | -1
C[C@@H]1CN([C@H](C)CO)S(=O)(=O)c2ccc(C3=CCCCC3)cc2O[C@@H]1CN(C)Cc1ccncc1 | . | . | . | 0 | . | .
CN(C)c1ccc(-[n+]2c(-c3ccccc3)cc(-c3ccccc3)cc2-c2ccccc2)cc1 | 8 | 25 | 23 | . | 56* | 2
COc1cc(/C=C(\C#N)C(N)=O)ccc1OS(=O)(=O)c1ccc(C)cc1 | 2 | 5 | 0 | 1 | 7 | 6
Cc1ccc(S(=O)(=O)N(C)C[C@H]2OCCCC[C@H](C)Oc3ccc(NC(=O)Nc4ccccc4)cc3C(=O)N([C@@H](C)CO)C[C@@H]2C)cc1 | . | . | . | -4 | . | .
Cc1nn(-c2ccccc2)c(N)c1N=O | . | 12 | -3 | -1 | -1 | -4
Cc1ccc(C2=C/C(=C/c3cccs3)C(=O)O2)cc1 | -1 | + | 7 | -5 | 0 | -2
CCCCn1c(SCC(=O)NCc2ccco2)nc2c1c(=O)n(C)c(=O)n2C | 45* | 5 | 6 | -1 | 2 | -1
COc1ccc(N=c2oc3cc(O)ccc3cc2C(=O)NCC2CCCO2)c(OC)c1 (stereo not drawn) | 0 | 85* | 5 | 11 | 0 | 3
COc1ccc(OC)c(NC(=O)CSc2nc3n[nH]c(C)c3c(=N)n2-c2cccc(Cl)c2C)c1 | 0 | -19 | 12 | 2 | -9 | 3
Cc1ccc(-n2c(CNCc3ccc(F)cc3)nc3ccccc3c2=O)cc1 | 55* | -15 | -4 | -1 | 2 | 4
Cc1ccc(OCCC(=O)OCC(=O)Nc2cc(S(=O)(=O)N(C)C)ccc2C)cc1 | 32* | -3 | 10 | . | 5 | -2
Cc1ccc(NC(=O)C2CCN(S(=O)(=O)c3cccs3)CC2)cc1 | 0 | 7 | 11 | . | -8 | 5
SMILES | PfHsp40 yeast | MazEF act | Y pestis TopoI | Mtb BioA inh | BJeLR lethal | 3CLpro inhibitor
CC(=O)N1CCN(c2nnc(-c3ccc(C)cc3)c3ccccc23)CC1 | 3 | 2 | 22 | . | 13 | 4
O=C(O)CNc1nc(-c2ccccc2)nc2c1oc1ccccc12 | 0 | 0 | 2 | . | 6 | 1
C[C@@H]1CN([C@@H](C)CO)C(=O)c2cc(NC(=O)Nc3ccc4c(c3)OCO4)ccc2O[C@H]1CN(C)Cc1ccc(-c2ccccc2)cc1 | . | . | . | 2 | . | .
CCOC(=O)c1cc2c(ccn2C)n1Cc1ccc(Cl)cc1 | 1 | 0 | 5 | . | -5 | -4
Cc1ccc(-c2cc(-c3ccccc3)cc(-c3ccccc3)[n+]2-c2ccccc2)cc1 | 1 | 24 | 17 | 10 | 75* | .
O=C(Nc1nnc(C2=COCCO2)o1)c1cccc(Br)c1 | 59* | 0 | 4 | 0 | 1 | -1
CCOC(=O)c1ccc(NC(=S)NNC(=O)c2cc(-c3cccnc3)nc3ccccc23)cc1 | 154* | 3 | 7 | 4 | -6 | 3
CN(C)Cc1c(C(=O)N/N=C/c2cccc(OCc3ccc(F)cc3)c2)nnn1-c1nonc1N | 0 | 99* | 14 | 5 | -3 | -1
COc1ccc(S(=O)(=O)N(C)C[C@@H]2OCCCC[C@@H](C)Oc3ccc(NC(=O)Nc4ccccc4)cc3C(=O)N([C@H](C)CO)C[C@H]2C)cc1 | . | . | . | -1 | . | .
O=C(Nc1ccccc1N1CCCCC1)c1cccc(OC(F)F)c1 | 4 | 3 | 57* | -1 | -5 | 1
COc1ccc(C(C)(C)C)cc1NC(=O)COC(=O)c1ccc([N+](=O)[O-])o1 | 532* | 0 | -3 | -1 | 0 | -4
C[C@@H]1CN([C@@H](C)CO)C(=O)c2cc(NS(C)(=O)=O)ccc2O[C@@H](C)CCCCO[C@H]1CN(C)S(=O)(=O)c1ccc(Cl)cc1 | . | . | . | -1 | . | .
CCOC(=O)C1=C(C)NC2=C(C(=O)C(C(=O)OCC)C(c3ccccc3OC)C2)C1c1ccccn1 (stereo not drawn) | 1 | 2 | 6 | 1 | -1 | 0
CCOC(=O)CSc1nnc(CNC(=O)c2cccc(C)c2)n1C | 47* | -7 | -4 | . | 5 | -3
CCN1C(=O)/C(=C\N(C)C)c2ccccc21 | 41* | 6 | 8 | 1 | -6 | 6
CN(CCc1ccccn1)C(=O)CCC1CCCN(C(=O)c2cscn2)C1 (stereo not drawn) | 0 | -5 | -5 | . | -15 | -1
CO[C@@H]1CN(C)C(=O)c2cc(NS(C)(=O)=O)ccc2OC[C@@H](C)N(CC2CCCCC2)C[C@H]1C | . | . | . | 4 | . | .
C/C(=N\Nc1nccnc1Cl)c1c(F)c(F)c(F)c(F)c1F | 59* | -2 | 12 | . | 4 | 2
O=C(Cc1ccccc1F)Nc1nc(-c2ccc(F)c(F)c2)cs1 | 242* | 26 | -5 | . | -11 | 2
CCOC(=O)CN1C(=O)N[C@@H](c2cccc(F)c2)C(C(=O)OC)=C1C | 40* | 3 | 0 | -1 | -2 | .
